Source: PubChem
Compounds with a hit are over-represented: about 12% of the library has one in this group of screens.
HP1b binding inh = HTS for Inhibitors of HP1-beta Chromodomain Interactions with Methylated Histone Tails | Chromobox protein homolog 1 (Homo sapiens), P83916 | actives 0.56% (n = 390,000) | Potency, µM (highest dose often 114 µM), for inactives: at the top dose activity change, negative = inhibition, hits mostly inhibitors | AlphaScreen HP1-beta / biotin-H3K9me3 peptide binding; further: nearly all actives have a fitted effect of over 70% in size
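Compound inhibition of the preformed complex between 50 nM HP1-beta and 50 nM biotinylated H3K9me3 peptide was read by AlphaScreen. Buffer was PBS pH 7.4 with 0.01% Tween-20. Incubations ran 30 min at room temperature, with 10 ug/mL donor/acceptor beads.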
Sfp inh = qHTS Assay for Inhibitors of Bacillus subtilis Sfp phosphopantetheinyl transferase (PPTase). 4'-phosphopantetheinyl transferase ffp (Bacillus subtilis), Q9F4F7. Biochemical Sfp PPTase activity, qHTS. Potency, µM, for the others: largest response in the series, negative = inhibition, hits mostly inhibitors. actives 3.5% (n = 310,000). AID 1490, 2009;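 further: the enzyme is Sfp with the accession as filed and its product quenches rhodamine fluorescence; 0% = enzyme reaction without inhibitor and -100% = no enzyme wells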
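Step 1, compound plus 15 nM Sfp-PPTase, 15 min, room temperature. Step 2, add rhodamine-CoA (5 uM) and BHQ-2-YbbR (12.5 uM). Step 3, read 525/598 nm fluorescence at 0 and 30 min.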
BAZ2B block = qHTS Assay for Inhibitors of BAZ2B; Bromodomain adjacent to zinc finger domain protein 2B (Homo sapiens), Q9UIF8; AlphaScreen BAZ2B-H3K14Ac peptide displacement; Potency, µM (series often up to 114 µM), for inactives: top-dose activity change, negative = inhibition, most hits filed as inhibitors; actives 4.4% (n = 360,000); AID 504333, 2011; further: on the % scale 0 is the no-effect control and ±100 the full control effect; nearly all actives have a fitted effect of over 60% in size
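BAZ2B (50 nM) with biotin-H3(5-23)K14Ac peptide (50 nM) in PBS pH 7.4, 0.01% Tween-20, preformed 30 min, then compound 30 min at room temperature; top concentration 110uM. AlphaScreen streptavidin donor/nickel chelate acceptor beads (10 ug/mL final), 20 min dark, signal read.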
G9a block = qHTS Assay for Inhibitors of Histone Lysine Methyltransferase G9a; G9a H3K9 monomethylation, AlphaScreen, 2 h; Potency, µM (top dose mostly 102 µM), inactives show at the highest dose activity, negative = inhibition, hits mostly inhibitors; Histone-lysine N-methyltransferase EHMT2 (Homo sapiens), Q96KQ7; actives 8.8% (n = 350,000); further: on the % scale 0 is the no-effect control and ±100 the full control effect; nearly all actives have a fitted effect of over 75% in size
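G9a (20 nM) was preincubated 15 min with compound, then reacted 2 h at room temperature with 500 nM biotin-H3K9 peptide and 20 µM SAM. Monomethyl-H3K9 detected by AlphaScreen using anti-H3K9me1 antibody.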
PLK1 PBD block = qHTS for Inhibitors of PLK1-PDB (polo-like kinase 1 - polo-box domain): Primary Screen | Plk1 PBD binding of FITC phosphopeptide, fluorescence polarization | Potency, µM, inactives show max response, negative = inhibition, usual class: inhibitors | actives 2.8% (n = 360,000); further: series mostly up to about 57 µM; on the % scale 0 is the no-effect control and ±100 the full control effect; nearly all actives have a fitted effect of over 65% in size
JMJD2A Tudor = qHTS Assay for Inhibitors of JMJD2A-Tudor Domain. Lysine-specific demethylase 4A (Homo sapiens), O75164. AlphaScreen JMJD2A-Tudor / H3K4me3 peptide binding. Potency, µM (top dose mostly 114 µM), without a hit: top-dose activity change, negative = inhibition, hits mostly inhibitors. actives 4.4% (n = 390,000); further: on the % scale 0 is the no-effect control and ±100 the full control effect; nearly all actives have a fitted effect of over 50% in size
The depositor's hits bear a star; ? = inconclusive; . = no result shown; [ ] = remark or other dose. The call rests on the fitted dose curve; in most records, active means well fitted curve in the direction sought with a large enough effect; inconclusive means small, poorly fitted or top-dose-only effect, or another doubt; inactive means no such curve, though single readings can be large; an effect the other way counts as inactive or inconclusive. Potency means the concentration at half of the fitted maximal effect.

SMILES	HP1b binding inh	Sfp inh	BAZ2B block	G9a block	PLK1 PBD block	JMJD2A Tudor
O=C(O)c1ccc(NC2=C(n3nnc4ccccc43)C(=O)c3ccccc3C2=O)cc1	33%	7%	-21%	?	-18%	-10%
COc1cccc(CNC(=O)CSc2ccc(-c3sc(-c4ccccc4)nc3C)nn2)c1	0%	.	-13%	-1%[59 µM]	.	-18%
COc1ccc(NC=O)c(C(=O)CCNC(C)=O)c1	.	-1%	.	.	.	.
O=C1CCC(=O)c2ccc3c4c(ccc1c24)CC3	15%	.	.	.	-7%	-26%
CCCC[C@@H](C=O)NC(=O)[C@H](CC(C)C)NC(=O)OCc1ccccc1	.	2%	.	-32%[59 µM]	.	.
COc1ccc(C)cc1NC(=O)Cn1c(=O)ccc2cc(S(=O)(=O)N3CCC(C)CC3)ccc21	10%[57 µM]	.	0%	1%[59 µM]	.	-32%
c1cc2c(cnc3cscc32)s1	41%	-15%	-37%	14µM*	1%	-10%
N#CC1=C(N)N(c2ccccc2)C(c2cccc([N+](=O)[O-])c2)C1(C#N)C#N (stereo not given)	-16%	-7%	?	45µM*	?	?
Cc1occc1C(=O)NCCc1ccc(Cl)cc1	20%	-23%	-3%	79µM*	-12%	-17%
COc1ccc(OC)c(NC(=O)c2c(NCc3sccc3C)sc3c2CCCCC3)c1	0%	.	?	?	.	?
Cc1c(Cc2ccccc2)c(=O)n2c([nH]c3ccccc32)c1C#N	64%	79µM*	-4%	0%	-15%	-10%[11.4 µM]
CSc1cccc2sc(NC(=O)C3=COCCO3)nc12	18%	.	-3%	-3%	4%	-7%
CC(=O)Nc1ccc(-c2csc(N/N=C\c3ccncc3)n2)cc1	5%	20µM*	-13%	8.9µM*	-17%	?
O=C(Nc1ccccc1C(F)(F)F)c1ncn[nH]1	25%	?	14µM*	.	4%	7.9µM*
COc1cccc(-c2nc(NCc3cccnc3)c3ccccc3n2)c1	.	0%	.	-2%[0.501 µM]	.	.
Nc1ccccc1Nc1cc(-c2ccccc2)nn1-c1cccc(Cl)c1	45µM*	14%	11µM*	?	-2%	20µM*
CCCCOc1ccc(C(=O)NCC(c2ccc(Cl)cc2)N2CCOCC2)cc1 (stereo not given)	44%	.	-11%	8%[59 µM]	.	-14%
Clc1ccccc1-c1cc(NCc2ccccc2)ncn1	.	18%	.	-1%[0.501 µM]	.	.
Cc1ccc(/C=C/C(=O)c2ccccc(=O)c2O)c(C)c1	-39%	?	50µM*	50µM*	?	?
COc1cc(CNC(=O)C2CC2)ccc1OCc1ccccc1	14%	10%	-15%	25%	-6%	-18%
COc1cccc(-c2nccc(N(C)Cc3ccco3)n2)c1	.	?	.	5%[0.501 µM]	.	.
c1ccc(-c2nc(C3CCCCC3)c3ccccc3n2)cc1	127%	.	3%	10%[2.33 µM]	-1%	38%
CC(C)(C)OC(=O)N1CC2(CCCCC2)CC1Cc1ccc(C(F)(F)F)cc1 (stereo not given)	.	.	.	.	-10%	.
CC1CCC(C(C)C)C(OC(=O)COC(=O)c2ccc(N)cc2)C1 (stereo not given)	34%	21%	9%	?	-9%	-18%
COc1cc(OC)cc(-c2cc(N)n(S(=O)(=O)c3cccc4nsnc34)n2)c1	-15%	3%	?	?	-9%	?
SMILES	HP1b binding inh	Sfp inh	BAZ2B block	G9a block	PLK1 PBD block	JMJD2A Tudor
Cc1ccc2[nH]c(=O)c(CN(CCc3ccccc3)Cc3nnnn3CC3CCCO3)cc2c1 (stereo not given)	18%	-14%	5%	?	-2%	-20%
COc1cc(C(=O)OCC(=O)NC2CCS(=O)(=O)C2)ccc1OCc1c(C)noc1C (stereo not given)	32%	8%	9%	26%[59 µM]	1%	-6%
CCOC(=O)c1sc2ccccc2c1S(=O)(=O)Nc1ccc(C(C)=O)cc1	19%	.	?	?	.	-25%
COc1ccc2c(c1OC)C(=O)OC2Nc1nc(-c2cc3ccccc3oc2=O)cs1 (stereo not given)	37%	-21%	17%	?	-13%	5%
O=C(O)CN1C(=O)/C(=C/C=C/c2ccccc2)SC1=S	-12%	-43%	?	?	?	-35%
O=C(NCc1ccco1)Nc1cccc(-c2ccccc2)c1	7%	.	.	.	-6%	-24%
CC1Cn2c(nnc2-c2ccccc2O)S1 (stereo not given)	33%	-4%	?	8.9µM*	-3%	?
COc1cccc(NC(=S)NNC(=O)Cn2nc(C(F)(F)F)cc2C)c1	24%	16%	-6%	11µM*	-6%	1%
O=C(NCc1ccco1)C(=S)N1CCCC1	18%	35%	-13%	32µM*	-7%	0%
CCc1c(C)nc2nncn2c1NCc1ccccc1	34%	.	-3%	-2%[59 µM]	.	3%
Cc1nc2scc(C)n2c(=O)c1S(=O)(=O)Nc1ccc(N2CCOCC2)c(Cl)c1	-15%	12%	-25%	7%[59 µM]	27µM*	?
COC(=O)c1ccccc1S(=O)(=O)N(Cc1ccco1)Cc1cc2cc(OC)ccc2[nH]c1=O	28%	22µM*	-33%	?	-13%	-3%
COc1ccc2oc(-c3ccco3)cc(=O)c2c1	63%	?	-18%	45µM*	-12%	3%[11.4 µM]
Cc1nc(CN(C)c2ncnc3cc(-c4ccc5c(c4)OCO5)ccc23)cs1	.	.	.	.	.	89µM*
CCOC(=O)[C@]12CCCC=C1N(Cc1ccco1)C(=O)[C@H](CC(=O)N1CCSCC1)C2	.	.	.	.	-8%	.
C=CCS/C(N)=N\N=C\c1cc(Br)cc([N+](=O)[O-])c1O	-9%	11%	?	50µM*	-13%	-36%
Cc1c(N=C2NN=C(c3c[nH]c4ccccc34)CS2)c(=O)n(-c2ccccc2)n1C	22%	?	-28%	45µM*	?	?
Cc1ccccc1-c1noc(CSc2nnc(Cc3ccccc3)n2-c2ccc(F)cc2)n1	28%	.	-3%	9%[59 µM]	.	-21%
CCCC(=O)NC(NC1CCS(=O)(=O)C1)C(Cl)(Cl)Cl (stereo not given)	-16%	1%	-4%	.	27µM*	-16%[11.4 µM]
O=C(C[n+]1ccc(CCSc2ccc(F)cc2)cc1)c1ccccc1	45µM*	50µM*	5%	22µM*	1.9µM*	?
CCN1CCN(c2ncc3c(n2)CCN(Cc2ccc(C)s2)C3)CC1	-20%	.	?	?	.	79µM*
